± gives the uncertainty stated by the source. Over roughly 9,900 compounds, “viability index relative to DMSO control” has its median near 1; the lowest 2% begin near 0.85. The full list was thinned out, with the lowest values kept by preference.
Tested on: Plasmodium falciparum NF54 stage V gametocytes
Assay: viability index relative to DMSO control (fraction); higher = less gametocyte killing
Conditions: 2.5 µM, incubation time: 72 h
Procedure, shortened: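 Stage V gametocytes of P. falciparum NF54 were held in serum-free screening medium at 0.75% gametocytemia and 1.25% hematocrit, 10 µl per well of a 1,536-well plate, and exposed to compound at 2.5 µM for 72 hr at 37°C under low oxygen. A 3 µl mix of 2.5 µM MitoTracker Red CMXRos with 0.13% saponin was then added for one to two hours, after which one field per well was imaged and red particles of 20–70 µm2 were counted. The viability index equals this count divided by the plate mean from wells given solvent alone.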

[1] = library set: Broad Institute DOS
[2] = library set: Broad Institute Blood Stage

In the case of `CO[C@@H]1CN(C)C(=O)c2cc(NC(=O)Nc3cc(F)ccc3F)ccc2OC[C@H](C)NC[C@H]1C`, the viability index [1] is reported as 1.022 ± 0.01.

`N#C[C@H]1[C@H](c2ccc(C#Cc3cccc(F)c3)cc2)[C@@H](CO)N1C(=O)C1CCOCC1` was tested, and the viability index [1] was 1.12 ± 0.025.

For `COc1ccccc1C#Cc1ccc([C@H]2[C@@H](CO)N(C(=O)C3CC3)[C@H]2C#N)cc1`, the viability index [2] was 0.849 ± 0.047.

Work on `COc1cccc(C#Cc2ccc([C@@H]3[C@@H](C#N)N(C(=O)c4ccccn4)[C@H]3CO)cc2)c1` yielded a viability index [1] of 1.04 ± 0.029.

For `COc1ccccc1C#Cc1ccc([C@H]2[C@H](C#N)N(C(=O)C3CCC3)[C@H]2CO)cc1`, the viability index [1] was 1.02 ± 0.025.

With `COc1ccccc1C#Cc1ccc([C@H]2[C@@H](C#N)N(C(=O)C3CCC3)[C@H]2CO)cc1` the viability index [1] was 0.846 ± 0.07.

With `COc1cccc(C#Cc2ccc([C@@H]3[C@H](C#N)N(C(=O)c4ccccn4)[C@H]3CO)cc2)c1` the viability index [1] was 0.929 ± 0.051.

With `COc1cccc(C#Cc2ccc([C@H]3[C@@H](CO)N(C(=O)c4ccccn4)[C@H]3C#N)cc2)c1` the viability index [1] was 0.8087 ± 0.0043.

With `COc1ccccc1C#Cc1ccc([C@H]2[C@@H](C#N)N(C(=O)C3CCCC3)[C@H]2CO)cc1` the viability index [2] was 0.583 ± 0.18.

Work on `N#C[C@H]1[C@@H](c2ccc(C#Cc3cccc(F)c3)cc2)[C@@H](CO)N1C(=O)C1CCOCC1` yielded a viability index [1] of 1.05 ± 0.058.

With `COc1ccccc1C#Cc1ccc([C@@H]2[C@@H](CO)N(C(=O)C3CCC3)[C@H]2C#N)cc1` the viability index [1] was 1.06 ± 0.047.

For `COc1ccccc1C#Cc1ccc([C@H]2[C@@H](C#N)N(C(=O)C3CCC3)[C@@H]2CO)cc1`, the viability index [1] was 1.05 ± 0.038.

In the case of `COc1ccccc1C#Cc1ccc([C@@H]2[C@@H](C#N)N(C(=O)C3CCC3)[C@@H]2CO)cc1`, the viability index [1] is reported as 1.15 ± 0.082.

For `C[C@@H]1CN([C@@H](C)CO)C(=O)c2c(c3ccccc3n2C)-c2ccccc2CO[C@H]1CN(C)C(=O)[C@H]1CCCN1C`, the viability index [1] was 1.08 ± 0.011.

In the case of `C[C@H](CO)N1C[C@H](C)[C@@H](CN(C)CC2CC2)OCCCC[C@H](C)Oc2ccc(NC(=O)c3ccccc3)cc2C1=O`, the viability index [1] is reported as 1.07 ± 0.02.

With `CCCN(C)C[C@@H]1OCCCC[C@H](C)Oc2ccc(NC(=O)CCCN(C)C)cc2C(=O)N([C@@H](C)CO)C[C@@H]1C` the viability index [1] was 1.1 ± 0.14.

With `OC[C@H]1Nc2ccc(C#Cc3ccc(F)cc3)cc2[C@@H]2[C@H]1CCN2Cc1ccc2c(c1)OCO2` the viability index [1] was 1.06 ± 0.019.

`CN1C(=O)c2cc(NC(=O)c3cccc(F)c3)ccc2OC[C@@H]2O[C@H](CC(=O)NCc3ccccc3Cl)CC[C@H]21` was tested, and the viability index [1] was 1.13 ± 0.036.

`C[C@@H]1CN([C@H](C)CO)C(=O)c2cc(NS(=O)(=O)c3ccccc3)ccc2O[C@@H](C)CCCCO[C@@H]1CN(C)C(=O)C1CCCCC1` gave a viability index [1] of 1.01 ± 0.13.

Compound `CC(C)C(=O)Nc1ccc2c(c1)C(=O)N(C)[C@H]1CC[C@@H](CC(=O)NCCc3ccccc3)O[C@@H]1CO2` has a viability index [1] of 1.03 ± 0.06.

In the case of `COc1ccccc1C#Cc1ccc([C@H]2[C@@H](C#N)N(C(=O)C3CCCCC3)[C@H]2CO)cc1`, the viability index [2] is reported as 0.345 ± 0.087.

`COc1cccc(C#Cc2ccc([C@H]3[C@@H](CO)N(C(=O)C4CCCC4)[C@H]3C#N)cc2)c1` gave a viability index [2] of 0.882 ± 0.054.

With `COc1ccccc1C#Cc1ccc([C@@H]2[C@H](C#N)N(C(=O)C3CCC3)[C@H]2CO)cc1` the viability index [1] was 1.03 ± 0.09.

`COc1cccc(C#Cc2ccc([C@@H]3[C@@H](C#N)N(C(=O)C4CCCCC4)[C@H]3CO)cc2)c1` gave a viability index [2] of 0.7 ± 0.1.

In the case of `COc1ccccc1C#Cc1ccc([C@@H]2[C@@H](C#N)N(C(=O)C3CCC3)[C@H]2CO)cc1`, the viability index [1] is reported as 1.03 ± 0.022.

With `COc1cccc(C#Cc2ccc([C@H]3[C@@H](C#N)N(C(=O)c4ccccn4)[C@@H]3CO)cc2)c1` the viability index [1] was 1.098 ± 0.009.

Work on `CCCNC(=O)N(C)C[C@H]1Oc2ncc(C#CC3CCCCC3)cc2C(=O)N([C@@H](C)CO)C[C@@H]1C` yielded a viability index [1] of 0.929 ± 0.067.

`Cc1ccccc1S(=O)(=O)Nc1ccc2c(c1)C(=O)N(C)[C@@H]1CC[C@H](CC(=O)O)O[C@@H]1CO2` was tested, and the viability index [1] was 1.01 ± 0.033.

Work on `CN(C)CC(=O)N1[C@H](C(=O)Nc2nccs2)[C@@H](CO)[C@@H]2Cn3c(ccc(C4=CCCCC4)c3=O)[C@@H]21` yielded a viability index [1] of 1.02 ± 0.015.

Work on `COc1ccc(CN2C[C@H](O)COC[C@@H]3O[C@H](CC(=O)N(C)C)CC[C@H]32)cc1` yielded a viability index [1] of 1.08 ± 0.1.

`C[C@H](CO)N1C[C@H](C)[C@H](CN(C)C(=O)NC2CCCCC2)Oc2ccc(N(C)C)cc2CC1=O` showed a viability index [1] of 1.13 ± 0.1.

In the case of `CO[C@H]1CC[C@@H]2CCOc3c(C#N)cccc3C(=O)N(C)C[C@@H](OC)[C@@H](C)C(=O)N(C)C[C@@H]1O2`, the viability index [1] is reported as 1 ± 0.023.

`COc1ccc2c3c([C@H](CO)N(C[C@]33CCN(CC3)C(=O)Nc3cccc(F)c3)C(=O)CN3CCOCC3)n(C)c2c1` gave a viability index [1] of 0.941 ± 0.018.

`COc1ccc2c3c([C@@H](CO)N(C[C@]33CCN(CC3)C(=O)Nc3cccc(F)c3)C(=O)C3CCCC3)n(C)c2c1` showed a viability index [2] of 0.822 ± 0.039.

`COc1ccc2c3c([C@@H](CO)N(C[C@]33CCN(CC3)C(=O)Nc3cccc(F)c3)C(=O)CN3CCOCC3)n(C)c2c1` gave a viability index [1] of 0.993 ± 0.12.

For `COc1ccc2c3c([C@@H](CO)N(C[C@]33CN(C3)C(=O)Nc3cccc(F)c3)C(=O)C3CCOCC3)n(C)c2c1`, the viability index [1] was 1.06 ± 0.05.

For `CCCNC(=O)N1C[C@]2(CCN(CC2)C(=O)Nc2cccc(F)c2)c2c([C@H]1CO)n(C)c1cc(OC)ccc21`, the viability index [1] was 0.991 ± 0.079.

For `COc1ccc2c3c([C@@H](CO)N(C[C@]33CCN(CC3)C(=O)Nc3cccc(F)c3)C(=O)C3CC3)n(C)c2c1`, the viability index [2] was 0.807 ± 0.036.
